This is one part of the list. Active and inactive are the calls of the source. No rule for the calls is given here.
Assay: TO-PRO-1 dye complex inhibitors on d(CAG) DNA, dose response, counter-screen, biochemical, fluorescence, late stage (AID 720649)
Conditions: d(CAG) DNA duplex TO-PRO-1 dye displacement

## O=C1CC(=O)N(Cc2ccccc2)C(=O)N1CCCCCCN1C(=O)CC(=O)N(Cc2ccccc2)C1=O
  IC50: 6.7 µM (active)

Source: PubChem BioAssay AID720649 (The Scripps Research Institute Molecular Screening Center, 2013)
